Test [1] concerns the target Albumin (Bos taurus) (UniProt P02769). Description: bovine serum albumin binders on microarray, profiling panel, artefact control for SMM control protein annotation, biochemical, small-molecule microarray, Alexa647 label, 635/667 nm fluorescence (AID 1118).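 Note: score merges 667 nm emission intensity and signal-to-noise per printed compound spot.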 The note with it: BSA-A647 binding, fluorescence 635 nm, higher = more signal.
A short description of test [2]: small-molecule microarray binders of probe aXIP, primary screen, biochemical, NeuroSMM set, 635/667 nm fluorescence (AID 1119).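 Note: probe is the protein aXip251-270 applied at 1 µg/mL to compound-printed slides; binding of probe to printed compounds measured as 667 nm fluorescence plus signal to noise.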 The note with it: higher = more signal, called active from +8 up or from −8 down.
Test [3] is described as follows: small-molecule binders of probe aNOTCH3, primary screen, biochemical, small-molecule microarray, 635/667 nm fluorescence (AID 1120).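 Note: probe is a biotin-tagged antibody raised against NOTCH3 rather than NOTCH3 protein; score merges spot fluorescence near 667 nm with spot signal to noise.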 The note with it: higher = more signal.
The nature of test [4]: small-molecule binders of probe aNOTCH2, primary screen, biochemical, small-molecule microarray, 635/667 nm fluorescence (AID 1121).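 Note: score merges feature fluorescence read at 667 nm with its signal to noise.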 The note with it: higher = more signal.
The target in test [5] is Carbonic anhydrase 2 (Homo sapiens) (UniProt P00918). Description: CAII small-molecule binders, profiling panel, biochemical, small-molecule microarray, Alexa647-labelled CAII (AID 1122). The note with it: CAII-A647 binding fluorescence, higher = more signal.
Test [6] is described as follows: COS7 lysate on small-molecule microarray, probe aHis, 635 nm (AID 1123).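 Note: z-score combines 667nm fluorescence intensity with signal-to-noise per printed compound spot.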 To be noted: COS7 cell lysate, fluorescence, higher = more signal.
A short description of test [7]: compound binding in COS7 lysate, probe aLAP1, primary screen, cell lysate, small-molecule microarray (AID 1124).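 Note: lysate comes from COS7 cells expressing LAP1 and is applied at 0.3 µg/mL; score merges spot fluorescence near 667 nm with signal-to-noise over triplicate slides.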 To be noted: probe aLAP1, fluorescence, higher = more signal.
For test [8], the system named is Sam68 (KHDRBS1). Description: Sam68 small-molecule binders, primary screen, biochemical, small-molecule microarray, 635 nm fluorescence (AID 1125).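 Note: score merges 667 nm channel intensity with signal to noise over triplicate slides.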 To be noted: small-molecule microarray binding, higher = more signal.
The test system of test [9] is Chordin-like protein 2 (CHRDL2). The experiment in a line: CHRDL2 small-molecule binders, primary screen, biochemical, small-molecule microarray, 635 nm fluorescence (AID 1126).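 Note: printed compound slides probed with Chrdl2 protein at 4 µg/mL for 1 h at 4 C; score merges 667 nm emission intensity with signal to noise over three replicate slides.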 The note with it: small-molecule microarray binding, fluorescence 635 nm; higher = more signal.
Test [10] concerns the target Concanavalin-A (Canavalia ensiformis) (UniProt P02866). The experiment in a line: ConA small-molecule binders, primary screen, artefact control for SMM control protein annotation, biochemical, small-molecule microarray, Alexa647 label, 635 nm (AID 1127).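 Note: z combines 667 nm emission intensity with signal-to-noise across three replicate slides.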 To be noted: ConA-A647 binding fluorescence, higher = more signal.
Test [11] is described as follows: anti-His antibody binders, primary screen, artefact control for SMM control protein annotation, biochemical, small-molecule microarray, 635 nm fluorescence (AID 1128).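 Note: score merges feature fluorescence with signal-to-noise for each printed compound spot.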 The note with it: anti-His Alexa647 antibody binding, higher = more signal.
In test [12] the test system is Human papillomavirus type 1a E7 protein (residues 1-88). The experiment in a line: HPV1a E7 small-molecule binders, primary screen, biochemical, small-molecule microarray, residues 1-88, 635 nm (AID 1129). The note with it: small-molecule microarray binding, fluorescence 635 nm; higher = more signal.
Test [13] addresses Focal adhesion kinase 1 (Homo sapiens) (UniProt Q05397). The experiment in a line: small-molecule microarray binders of FAK, primary screen, biochemical, 635/667 nm fluorescence, BSA, DTT (AID 1130).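 Note: composite of spot emission at 667 nm and signal to noise over triplicate slides.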 The note with it: PTK2 binding, 635 nm fluorescence, higher = more signal.
Test [14] concerns Fibrinogen (Alexa647-labelled). Description: fibrinogen binders on compound microarrays, profiling panel, artefact control for SMM control-protein annotation, biochemical, small-molecule microarray, 635/667 nm fluorescence (AID 1131).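 Note: z-score merges 667 nm fluorescence with per-spot signal-to-noise over triplicate slides.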 The note with it: fibrinogen-A647 binding fluorescence, higher = more signal.
Test [15] addresses Follistatin (Homo sapiens) (UniProt P19883). Description: follistatin binders on small-molecule microarrays, primary screen, biochemical, small-molecule microarray, 635/667 nm fluorescence (AID 1132). The note with it: FST binding, 635 nm fluorescence, higher = more signal.
The target in test [16] is Fibroblast growth factor 2 (Homo sapiens) (UniProt P09038). Description: FGF2 binders on small-molecule microarrays, primary screen, biochemical, small-molecule microarray, 635/667 nm fluorescence (AID 1133). To be noted: small-molecule microarray binding, FGF2, fluorescence 635/667; higher = more signal.
Test [17] is described as follows: mitochondrial membrane potential change in A549 cells, profiling panel, cell-based, JC-1 fluorescence, basal, 24 h, 100 nL (AID 1138).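 Note: A549 lung adenocarcinoma cells under basal conditions with no added stimulus; test concentration not given here.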 To be noted: higher = more signal.
Test [18] relates to Lefty1. The experiment in a line: Lefty1 binders on small-molecule microarrays, primary screen, biochemical, small-molecule microarray, 635/667 nm fluorescence (AID 1139). The note with it: small-molecule microarray binding, fluorescence 635/667; higher = more signal.
The test system of test [19] is wheat germ agglutinin (Triticum aestivum), Alexa647-labelled. Description: wheat germ agglutinin binders on compound microarrays, profiling panel, artefact control for SMM control-protein annotation, biochemical, small-molecule microarray, 635/667 nm fluorescence (AID 1140).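 Note: score merges 667 nm feature emission with signal to noise over triplicate slides.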 The note with it: WGA-A647 binding, 635 nm fluorescence, higher = more signal.
In test [20] the target is Luciferin 4-monooxygenase (Photinus pyralis) (UniProt P08659). Description: firefly luciferase enzyme inhibitors, primary screen, biochemical, luminescence, purified enzyme, 2006 set (AID 1141).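 Note: cell-free assay with purified firefly luciferase at 100 ng per well in PBS; test concentration not given here.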 The note with it: SteadyGlo luminescence, 30 min, higher = more signal, called active from +8 up or from −8 down.

Activity calls are given as the source filed them.

Chain of Focal adhesion kinase 1 (Homo sapiens) (Q05397 whole entry, looked up): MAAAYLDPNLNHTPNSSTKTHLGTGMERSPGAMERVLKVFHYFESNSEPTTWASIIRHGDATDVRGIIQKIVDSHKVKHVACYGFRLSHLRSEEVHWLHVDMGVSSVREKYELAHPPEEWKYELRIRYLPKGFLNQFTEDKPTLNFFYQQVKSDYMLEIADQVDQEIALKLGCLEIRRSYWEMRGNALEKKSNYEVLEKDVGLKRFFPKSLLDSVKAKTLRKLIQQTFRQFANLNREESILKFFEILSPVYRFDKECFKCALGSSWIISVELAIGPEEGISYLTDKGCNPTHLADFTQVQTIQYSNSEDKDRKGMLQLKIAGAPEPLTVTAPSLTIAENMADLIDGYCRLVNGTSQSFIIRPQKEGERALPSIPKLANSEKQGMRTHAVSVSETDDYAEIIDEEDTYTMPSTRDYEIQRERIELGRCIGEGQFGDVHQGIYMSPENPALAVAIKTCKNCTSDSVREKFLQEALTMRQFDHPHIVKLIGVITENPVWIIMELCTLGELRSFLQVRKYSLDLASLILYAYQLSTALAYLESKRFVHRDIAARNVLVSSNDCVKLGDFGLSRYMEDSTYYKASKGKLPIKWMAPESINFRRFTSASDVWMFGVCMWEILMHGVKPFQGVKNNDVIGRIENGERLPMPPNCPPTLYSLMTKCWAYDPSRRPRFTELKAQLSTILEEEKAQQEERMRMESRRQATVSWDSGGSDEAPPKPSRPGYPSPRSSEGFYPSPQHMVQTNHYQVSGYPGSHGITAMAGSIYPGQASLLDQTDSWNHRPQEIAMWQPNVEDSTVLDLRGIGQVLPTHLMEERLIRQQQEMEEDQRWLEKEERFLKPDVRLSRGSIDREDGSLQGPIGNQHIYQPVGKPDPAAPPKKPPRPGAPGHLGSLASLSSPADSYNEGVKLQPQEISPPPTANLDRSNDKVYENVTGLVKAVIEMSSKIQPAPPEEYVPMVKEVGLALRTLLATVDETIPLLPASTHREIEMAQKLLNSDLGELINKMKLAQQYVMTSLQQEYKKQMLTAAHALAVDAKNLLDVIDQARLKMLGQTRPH
Chain of Albumin (Bos taurus) (P02769 whole entry, looked up): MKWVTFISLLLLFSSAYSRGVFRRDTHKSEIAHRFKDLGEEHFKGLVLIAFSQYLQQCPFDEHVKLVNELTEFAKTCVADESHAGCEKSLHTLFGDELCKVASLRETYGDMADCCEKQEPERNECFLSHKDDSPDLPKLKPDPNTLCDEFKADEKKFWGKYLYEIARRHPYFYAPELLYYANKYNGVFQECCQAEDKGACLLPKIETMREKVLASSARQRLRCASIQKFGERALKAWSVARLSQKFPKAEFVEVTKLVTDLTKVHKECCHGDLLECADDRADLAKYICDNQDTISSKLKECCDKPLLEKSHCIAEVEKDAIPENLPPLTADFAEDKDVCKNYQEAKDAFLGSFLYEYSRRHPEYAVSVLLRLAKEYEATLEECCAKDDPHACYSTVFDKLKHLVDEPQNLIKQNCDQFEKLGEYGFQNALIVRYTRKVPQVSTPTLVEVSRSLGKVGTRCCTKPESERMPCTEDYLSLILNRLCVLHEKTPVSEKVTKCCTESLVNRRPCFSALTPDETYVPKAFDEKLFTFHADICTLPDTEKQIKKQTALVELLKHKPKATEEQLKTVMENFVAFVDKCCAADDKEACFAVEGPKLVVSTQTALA
Chain of Luciferin 4-monooxygenase (Photinus pyralis) (P08659 whole entry, looked up): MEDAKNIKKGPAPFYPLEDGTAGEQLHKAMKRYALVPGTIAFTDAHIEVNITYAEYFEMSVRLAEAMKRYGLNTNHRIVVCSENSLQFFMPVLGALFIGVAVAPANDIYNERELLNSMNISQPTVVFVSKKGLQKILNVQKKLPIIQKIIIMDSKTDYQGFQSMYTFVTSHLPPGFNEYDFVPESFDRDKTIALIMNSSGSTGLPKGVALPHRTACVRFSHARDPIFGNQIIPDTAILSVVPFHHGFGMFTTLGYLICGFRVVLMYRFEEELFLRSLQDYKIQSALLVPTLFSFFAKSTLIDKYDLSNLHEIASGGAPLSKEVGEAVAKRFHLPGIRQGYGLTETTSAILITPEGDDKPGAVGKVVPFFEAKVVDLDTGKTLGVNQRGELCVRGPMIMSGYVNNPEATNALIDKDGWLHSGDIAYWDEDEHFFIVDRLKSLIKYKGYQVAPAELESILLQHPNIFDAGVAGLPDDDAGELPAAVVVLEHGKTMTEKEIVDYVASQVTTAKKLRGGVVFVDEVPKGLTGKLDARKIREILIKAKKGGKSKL
Chain of Fibroblast growth factor 2 (Homo sapiens) (P09038 whole entry, looked up): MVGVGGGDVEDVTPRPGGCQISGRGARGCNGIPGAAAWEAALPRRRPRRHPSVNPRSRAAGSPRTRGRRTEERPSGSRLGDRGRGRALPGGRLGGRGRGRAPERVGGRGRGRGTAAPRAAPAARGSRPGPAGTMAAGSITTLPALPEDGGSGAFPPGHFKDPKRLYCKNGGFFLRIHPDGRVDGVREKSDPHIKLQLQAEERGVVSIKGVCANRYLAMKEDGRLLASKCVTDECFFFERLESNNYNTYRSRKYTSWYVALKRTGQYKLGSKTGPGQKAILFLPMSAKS
Chain of Follistatin (Homo sapiens) (P19883 whole entry, looked up): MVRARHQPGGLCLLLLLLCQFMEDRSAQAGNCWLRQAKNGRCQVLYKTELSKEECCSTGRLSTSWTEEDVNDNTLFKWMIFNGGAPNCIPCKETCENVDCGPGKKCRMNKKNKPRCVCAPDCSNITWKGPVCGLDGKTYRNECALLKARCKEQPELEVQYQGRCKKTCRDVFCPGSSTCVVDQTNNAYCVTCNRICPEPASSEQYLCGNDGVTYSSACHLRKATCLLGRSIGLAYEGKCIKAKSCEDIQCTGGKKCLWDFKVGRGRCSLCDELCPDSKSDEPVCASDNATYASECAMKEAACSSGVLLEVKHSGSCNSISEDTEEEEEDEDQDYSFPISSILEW
Chain of Concanavalin-A (Canavalia ensiformis) (P02866 whole entry, looked up): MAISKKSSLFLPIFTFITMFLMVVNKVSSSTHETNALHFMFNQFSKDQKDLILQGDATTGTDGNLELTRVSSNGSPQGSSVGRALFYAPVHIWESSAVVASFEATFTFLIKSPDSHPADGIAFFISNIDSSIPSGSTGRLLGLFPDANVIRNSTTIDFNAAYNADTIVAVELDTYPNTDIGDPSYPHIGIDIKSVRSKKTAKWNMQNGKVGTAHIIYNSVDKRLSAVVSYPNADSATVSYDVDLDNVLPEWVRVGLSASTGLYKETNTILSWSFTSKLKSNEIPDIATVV

In the case of `COc1ccc(C(O)C2C=CC3C(=O)N(c4ccccc4)C(=O)C3N2Nc2ccc([N+](=O)[O-])cc2)cc1OCc1ccccc1` (stereo not given), the composite z-score in test [1] was determined as 0.927; in test [3] it was 1.33; in [4], 0.708; in [5] it was 0.591; in test [6] it was 1.53; in test [7], 1.22. For the same molecule, the composite z-score in test [8] was 1.16; in [9], 0.471; in test [10], 1.14; in test [11] it was 1.71; in [12], 1.2; in [13], 0.315. Further, the composite z-score in test [14] was 0.995; in test [15] it was 0.508; in [16] it was 0.156; in [18] it was -0.29; in test [19], 1.45. The composite Z-score in test [2] is -0.114 (inactive). Also, the values for the z-score in test [17] and in test [20] were 0.41 and 1.42 (inactive), respectively.

In the case of `COCCOC(=O)N1C(=O)[C@@]2(c3cc(C#CCC(C(=O)OC)C(=O)OC)ccc31)[C@H](C(=O)N1CCCCCCC1)[C@H]1C(=O)O[C@H](c3ccccc3)[C@H](c3ccccc3)N1[C@@H]2c1ccc(OCCO)cc1`, the composite z-score in [1] stood at 0.786; in test [3], 1.61; in test [4], 0.738; in test [5] it was 0.643; in test [6], 3.78; in test [7], 1.06. Besides, the composite z-score in [8] stood at 1.3; in test [9] it was 1.53; in test [10], 1.15; in test [11], 0.887; in [12], 1.25; in [13], 1.97. The composite z-score in [14] was determined as 0.965; in test [15], 1.49; in test [16], 1.62; in test [18], 1.65; in test [19] it was 1.6. Further, in [2], the composite Z-score is 4.41 (inactive). In addition, the results for the z-score in test [17] and in test [20] were -1.49 and -0.0546 (inactive), respectively.

Regarding `CC(C)NC(=O)[C@@H]1c2ccccc2C(=O)N(Cc2ccccc2Cl)[C@H]1c1ccc(CO)cc1`, the composite z-score was 0.07 in [1]; -0.205 in test [3]; -0.121 in test [4]; 0.651 in test [5]; 1.29 in test [6]; 0.661 in test [7]. The composite z-score in test [8] is 1.03; in [9] it was -0.296; in test [10], -0.0903; in test [11] it was 3.06; in test [12], 0.247; in test [13], -0.313. For the same molecule, the composite z-score in test [14] is -0.629; in [15], -0.555; in test [16] it was -0.222; in test [18] it was -0.221; in test [19], 0.842. The composite Z-score in test [2] was 0.757 (inactive). Besides, the z-score was 2.55 in [17] and -1.08 (inactive) in test [20].

As to `COCCCNC(=O)[C@@]1(CCC(=O)OC(C)(C)C)N=C(c2ccc(OCCCO)cc2)O[C@H]1c1ccccc1CN=[N+]=[N-]`, the composite z-score in [1] was determined as 0.642; in [3], 0.433; in test [4], 0.0716; in [5] it was 0.577; in [6] it was 3.34; in [7], 1.53. Moreover, the composite z-score in [8] is 1.26; in test [9] it was -0.105; in [10], 0.8; in test [11] it was 3.15; in [12], 1.04; in [13], 1.02. The composite z-score was 1.01 in [14]; 1.39 in test [15]; 1.28 in test [16]; -0.34 in test [18]; 1.2 in test [19]. Further, the composite Z-score in test [2] is -0.371 (inactive). In addition, the z-score was -0.49 in test [17] and -1.05 (inactive) in test [20].

Consider `O=c1oc(-c2ccccc2)nc2cc(Br)ccc12`, for which the composite z-score in test [1] is -0.163; in test [3] it was -0.0647; in test [4], -0.0984; in [5], -0.0912; in [6], 0.704; in [7], 0.107. Also, the composite z-score was found to be 0.0872 in test [8]; 0.875 in [9]; 0.666 in test [10]; 0.118 in [11]; 0.71 in test [12]; 0.704 in [13]. Also, the composite z-score worked out at 0.481 in test [14]; 0.405 in test [15]; 0.671 in test [16]; 0.585 in test [18]; 0.466 in [19]. Moreover, the composite Z-score in test [2] was -0.12 (inactive). Besides, the z-score is 0.112 in [17] and -9.5 (active) in test [20].

Turning to `O=C/C=C/c1ccc(Cl)cc1`, the composite z-score was -1.04 in test [1]; -0.186 in test [3]; -0.127 in [4]; -0.457 in [5]; -0.267 in test [6]; -0.565 in [7]. The composite z-score was -1.01 in [8]; 0.0502 in test [9]; -0.184 in test [10]; -0.318 in test [11]; -1.36 in test [12]; -0.195 in test [13]. Further, the composite z-score in test [14] is -0.991; in test [15], -0.329; in test [16], -0.236; in [18], -0.283; in test [19], -0.488. In addition, the composite Z-score in test [2] was 0.411 (inactive). For the same molecule, the z-score was 2.19 in [17] and -0.712 (inactive) in [20].

These data come from PubChem BioAssay.
